Records with an inconclusive call do not appear. Where a call stands in place of a potency, no number is given. A number with no mark means an inactive call. The source made the active and inactive calls. Calls come from the whole dose curve; as a rule, active = well fitted curve in the direction sought with a large enough effect; inconclusive = small, poorly fitted or top-dose-only effect, or another doubt; inactive = no such curve, though single readings can be large; an effect the other way counts as inactive or inconclusive.
How the values were obtained:
[1] = tested on: C33A; assay: Primary qHTS to identify gynecologic anti-cancer compounds using libraries of approved drugs and bioactive compounds (AID 1345084); conditions: Gynecologic cancer cell panel viability, ATPlite luminescence, 48 h; series mostly up to 57.5 µM; note: nearly all actives have a fitted effect of over 55% in size
Method in brief: (§1)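 Cell viability after 48 h drug treatment, ATPlite luminescence readout; five doses.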

[2] = tested on: CAOV3; assay: as above; conditions: Gynecologic cancer cell panel viability, ATPlite luminescence, 48 h; series mostly up to 57.5 µM
Method in brief: as §1

[3] = tested on: CASKI; assay: as above; conditions: Gynecologic cancer cell panel viability, ATPlite luminescence, 48 h; series mostly up to 57.5 µM
Method in brief: as §1

[4] = tested on: Es-2; assay: as above; conditions: Gynecologic cancer cell panel viability, ATPlite luminescence, 48 h; series mostly up to 57.5 µM
Method in brief: as §1

[5] = tested on: HeLa; assay: as above; conditions: Gynecologic cancer cell panel viability, ATPlite luminescence, 48 h; series mostly up to 57.5 µM
Method in brief: as §1

[6] = tested on: Hek293T; assay: as above; conditions: Gynecologic cancer cell panel viability, ATPlite luminescence, 48 h, control line for the selectivity index; series mostly up to 57.5 µM
Method in brief: as §1

[7] = tested on: JEG-3; assay: as above; conditions: Gynecologic cancer cell panel viability, ATPlite luminescence, 48 h; series mostly up to 57.5 µM
Method in brief: as §1

[8] = tested on: OV90; assay: as above; conditions: Gynecologic cancer cell panel viability, ATPlite luminescence, 48 h; series mostly up to 57.5 µM
Method in brief: as §1

[9] = tested on: PA-1; assay: as above; conditions: Gynecologic cancer cell panel viability, ATPlite luminescence, 48 h; series mostly up to 57.5 µM
Method in brief: as §1

[10] = tested on: SKOV3; assay: as above; conditions: Gynecologic cancer cell panel viability, ATPlite luminescence, 48 h; series mostly up to 57.5 µM
Method in brief: as §1

[11] = tested on: Tov-21-G; assay: as above; conditions: Gynecologic cancer cell panel viability, ATPlite luminescence, 48 h; series mostly up to 57.5 µM
Method in brief: as §1

[12] = tested on: Tov112D; assay: as above; conditions: Gynecologic cancer cell panel viability, ATPlite luminescence, 48 h; series mostly up to 57.5 µM
Method in brief: as §1

[13] = Drug repurposing screens with cells derived from glioblastoma tumor samples (AID 1345199); conditions: GBM patient neurospheres viability, ATP luminescence, 48 h; note: nearly all actives have a fitted effect of over 40% in size; note: potency is the fitted concentration of half-maximal effect
Method in brief: (§2)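 Four patient lines of CD133+ GBM neurospheres were screened at several concentrations; hits were retested in those lines plus three slower-growing GBM lines, using 48-hour treatment and ATP-based viability.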

[14] = tested on: astro; assay: as above; conditions: viability, ATP luminescence, 48 h; series mostly up to 45.9 µM
Method in brief: as §2

[15] = at 45.9 µM (top of the series), tumour line B
[16] = at 45.9 µM (top of the series), tumour line D
[17] = at 46 µM (top of the series), tumour line A
[18] = at 46.1 µM (top of the series), tumour line C

CC1(C)O[C@@H]2C[C@H]3[C@@H]4CCC5=CC(=O)C=C[C@]5(C)[C@@]4(F)[C@@H](O)C[C@]3(C)[C@]2(C(=O)CO)O1
Potency [1]: inactive
Potency [2]: inactive
Potency [3]: inactive
Potency [4]: inactive
Potency [5]: inactive
Potency [6]: inactive
Potency [7]: inactive
Potency [8]: inactive
Potency [9]: inactive
Potency [10]: inactive
Potency [11]: inactive
Potency [12]: inactive

CN(C)CCN(Cc1ccsc1)c1ccccn1
Potency [1]: inactive
Potency [2]: inactive
Potency [3]: inactive
Potency [4]: inactive
Potency [5]: inactive
Potency [6]: inactive
Potency [7]: inactive
Potency [8]: inactive
Potency [9]: inactive
Potency [10]: inactive
Potency [11]: inactive
Potency [12]: inactive

COC(=O)C1=C(C)NC(C)=C(C(=O)OCCc2ccc(N3CCN(C(c4ccccc4)c4ccccc4)CC3)cc2)C1c1cccc([N+](=O)[O-])c1 (stereo not drawn)
Potency [1]: inactive
Potency [2]: inactive
Potency [3]: inactive
Potency [4]: inactive
Potency [5]: inactive
Potency [6]: inactive
Potency [7]: inactive
Potency [8]: inactive
Potency [9]: inactive
Potency [10]: inactive
Potency [11]: inactive
Potency [12]: inactive

CCCCCCCCCCCCCCCCCCN(C)C
Potency [1]: inactive
Potency [2]: inactive
Potency [3]: inactive
Potency [4]: inactive
Potency [5]: inactive
Potency [6]: inactive
Potency [7]: inactive
Potency [8]: inactive
Potency [9]: inactive
Potency [10]: inactive
Potency [11]: inactive
Potency [12]: inactive

COc1cc2c(cc1OC)CN(C(=O)[C@H](C)N[C@@H](CCc1ccccc1)C(=O)O)[C@H](C(=O)O)C2
Potency [1]: inactive
Potency [2]: inactive
Potency [3]: inactive
Potency [4]: inactive
Potency [5]: inactive
Potency [6]: inactive
Potency [7]: inactive
Potency [8]: inactive
Potency [9]: inactive
Potency [10]: inactive
Potency [11]: inactive
Potency [12]: inactive

COc1ccc2nc(SCc3ncc(C)c(OC)c3C)[nH]c2c1
Potency [1]: inactive
Potency [2]: inactive
Potency [3]: inactive
Potency [4]: inactive
Potency [5]: inactive
Potency [6]: inactive
Potency [7]: inactive
Potency [8]: inactive
Potency [9]: inactive
Potency [10]: inactive
Potency [11]: inactive
Potency [12]: inactive

CCOC(=O)C(=O)c1csc(NC=O)n1
Potency [1]: inactive
Potency [2]: inactive
Potency [3]: inactive
Potency [4]: inactive
Potency [5]: inactive
Potency [6]: inactive
Potency [7]: inactive
Potency [8]: inactive
Potency [9]: inactive
Potency [10]: inactive
Potency [11]: inactive
Potency [12]: inactive

O=C(O)Cn1c(=O)n(Cc2ccc(Br)cc2F)c(=O)c2ccc(Cl)cc21
Potency [1]: inactive
Potency [2]: inactive
Potency [3]: inactive
Potency [4]: inactive
Potency [5]: inactive
Potency [6]: inactive
Potency [7]: inactive
Potency [8]: inactive
Potency [9]: inactive
Potency [10]: inactive
Potency [11]: inactive
Potency [12]: inactive

COc1cc(S(N)(=O)=O)cc(C(=O)O)c1OC
Potency [1]: inactive
Potency [2]: inactive
Potency [3]: inactive
Potency [4]: inactive
Potency [5]: inactive
Potency [6]: inactive
Potency [7]: inactive
Potency [8]: inactive
Potency [9]: inactive
Potency [10]: inactive
Potency [11]: inactive
Potency [12]: inactive

CN1CCCN=C1/C=C/c1cccs1
Potency [1]: inactive
Potency [2]: inactive
Potency [3]: inactive
Potency [4]: inactive
Potency [5]: inactive
Potency [6]: inactive
Potency [7]: inactive
Potency [8]: inactive
Potency [9]: inactive
Potency [10]: inactive
Potency [11]: inactive
Potency [12]: inactive
activity, negative = cell killing [13, 15]: -1.18%
activity, negative = cell killing [13, 16]: -9.69%
activity, negative = cell killing [13, 17]: -29.5%
activity, negative = cell killing [13, 18]: 6.9%
Potency [14]: inactive

CC(=O)Nc1c(I)c(NC(C)=O)c(I)c(C(=O)O)c1I
Potency [1]: inactive
Potency [2]: inactive
Potency [3]: inactive
Potency [4]: inactive
Potency [5]: inactive
Potency [6]: inactive
Potency [7]: inactive
Potency [8]: inactive
Potency [9]: inactive
Potency [10]: inactive
Potency [11]: inactive
Potency [12]: inactive
activity, negative = cell killing [13, 15]: -4.92%
activity, negative = cell killing [13, 16]: -9.58%
activity, negative = cell killing [13, 17]: -18.7%
activity, negative = cell killing [13, 18]: -9.62%
Potency [14]: inactive

O=C(O)c1[nH]n(-c2ccc(S(=O)(=O)O)cc2)c(=O)c1N=Nc1ccc(S(=O)(=O)O)cc1
Potency [1]: inactive
Potency [2]: inactive
Potency [3]: inactive
Potency [4]: inactive
Potency [5]: inactive
Potency [6]: inactive
Potency [7]: inactive
Potency [8]: inactive
Potency [9]: inactive
Potency [10]: inactive
Potency [11]: inactive
Potency [12]: inactive
activity, negative = cell killing [13, 15]: 1.15%
activity, negative = cell killing [13, 16]: -22.4%
activity, negative = cell killing [13, 18]: -16.3%
Potency ([13]; tumour line A): 28.2 µM (active)
Potency [14]: inactive

CCO[C@H](Cc1ccc(OCCc2ccc(OS(C)(=O)=O)cc2)cc1)C(=O)O
Potency [1]: inactive
Potency [2]: inactive
Potency [3]: inactive
Potency [4]: inactive
Potency [5]: inactive
Potency [6]: inactive
Potency [7]: inactive
Potency [8]: inactive
Potency [9]: inactive
Potency [10]: inactive
Potency [11]: inactive
Potency [12]: inactive
activity, negative = cell killing [13, 15]: -8.78%
activity, negative = cell killing [13, 16]: -11.2%
activity, negative = cell killing [13, 18]: -26%
Potency ([13]; tumour line A): 14.1 µM (active)
Potency [14]: inactive

COc1cc2c(cc1OC)C(=O)CC2
Potency [1]: inactive
Potency [2]: inactive
Potency [3]: inactive
Potency [4]: inactive
Potency [5]: inactive
Potency [6]: inactive
Potency [7]: inactive
Potency [8]: inactive
Potency [9]: inactive
Potency [10]: inactive
Potency [11]: inactive
Potency [12]: inactive

CC(C)=CCC/C(C)=C/CC/C(C)=C/CCC(=O)OC/C=C(\C)CCC=C(C)C
Potency [1]: inactive
Potency [2]: inactive
Potency [3]: inactive
Potency [4]: inactive
Potency [5]: inactive
Potency [6]: inactive
Potency [7]: inactive
Potency [8]: inactive
Potency [9]: inactive
Potency [10]: inactive
Potency [11]: inactive
Potency [12]: inactive
activity, negative = cell killing [13, 15]: -1.59%
activity, negative = cell killing [13, 16]: -0.887%
activity, negative = cell killing [13, 18]: -6.49%
Potency ([13]; tumour line A): 35.5 µM (active)
Potency [14]: inactive

O=C(O)Cc1ccc(OCCNC[C@H](O)c2ccccc2)cc1
Potency [1]: inactive
Potency [2]: inactive
Potency [3]: inactive
Potency [4]: inactive
Potency [5]: inactive
Potency [6]: inactive
Potency [7]: inactive
Potency [8]: inactive
Potency [9]: inactive
Potency [10]: inactive
Potency [11]: inactive
Potency [12]: inactive
activity, negative = cell killing [13, 15]: -8.45%
activity, negative = cell killing [13, 16]: 5.34%
activity, negative = cell killing [13, 17]: -29.2%
activity, negative = cell killing [13, 18]: 9.13%
Potency [14]: inactive

CCCC(=O)O[C@]1(C(=O)COC(=O)CC)CC[C@H]2[C@@H]3CCC4=CC(=O)CC[C@]4(C)[C@H]3[C@@H](O)C[C@@]21C
Potency [1]: inactive
Potency [2]: inactive
Potency [3]: inactive
Potency [4]: inactive
Potency [5]: inactive
Potency [6]: inactive
Potency [7]: inactive
Potency [8]: inactive
Potency [9]: inactive
Potency [10]: inactive
Potency [11]: inactive
Potency [12]: inactive
activity, negative = cell killing [13, 15]: -1.31%
activity, negative = cell killing [13, 16]: -7.61%
activity, negative = cell killing [13, 17]: -4.97%
activity, negative = cell killing [13, 18]: 15.1%
Potency [14]: inactive

CC(C)(C)c1nnc(NS(=O)(=O)c2ccccc2)s1
Potency [1]: inactive
Potency [2]: inactive
Potency [3]: inactive
Potency [4]: inactive
Potency [5]: inactive
Potency [6]: inactive
Potency [7]: inactive
Potency [8]: inactive
Potency [9]: inactive
Potency [10]: inactive
Potency [11]: inactive
Potency [12]: inactive
activity, negative = cell killing [13, 15]: -2.48%
activity, negative = cell killing [13, 16]: -22.3%
activity, negative = cell killing [13, 17]: -25.7%
activity, negative = cell killing [13, 18]: -15.6%
Potency [14]: inactive

CC1c2ccccc2CN1NC(=O)c1ccc(Cl)c(S(N)(=O)=O)c1 (stereo not drawn)
Potency [1]: inactive
Potency [2]: inactive
Potency [3]: inactive
Potency [4]: inactive
Potency [5]: inactive
Potency [6]: inactive
Potency [7]: inactive
Potency [8]: inactive
Potency [9]: inactive
Potency [10]: inactive
Potency [11]: inactive
Potency [12]: inactive
activity, negative = cell killing [13, 15]: -2.5%
activity, negative = cell killing [13, 16]: -6.17%
activity, negative = cell killing [13, 17]: -22.8%
activity, negative = cell killing [13, 18]: -11.2%
Potency [14]: inactive
